The values that follow come from PubChem BioAssay AID493220 (National Center for Advancing Translational Sciences (NCATS), 2011).

The structures appear in SMILES notation. Results filed as inconclusive are left out. The source made the active and inactive calls. Calls follow the shape of the full dose curve.

The target of this test is Polyunsaturated fatty acid lipoxygenase ALOX15 (Homo sapiens) (UniProt P16050). In words: Inhibitors of 12-hLO (12-human lipoxygenase): 15hLO-1 Cuvette-Based Inhibition Counterscreen Assay for 12hLO Followup Compounds. The note with it: purified 15hLO-1, UV 234 nm product formation. The method in brief: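 Purified human 15hLO-1 at 50-200 nM, set to give 0.02-0.04 AU/s, was added to 10 uM arachidonic acid in 25 mM HEPES with 0.01% Triton X-100, pH 8.0. Product formation was followed at 234 nm in a stirred cuvette. IC50 values came from rates at about five inhibitor concentrations.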
Sequence of Polyunsaturated fatty acid lipoxygenase ALOX15 (Homo sapiens) (P16050 whole entry, looked up): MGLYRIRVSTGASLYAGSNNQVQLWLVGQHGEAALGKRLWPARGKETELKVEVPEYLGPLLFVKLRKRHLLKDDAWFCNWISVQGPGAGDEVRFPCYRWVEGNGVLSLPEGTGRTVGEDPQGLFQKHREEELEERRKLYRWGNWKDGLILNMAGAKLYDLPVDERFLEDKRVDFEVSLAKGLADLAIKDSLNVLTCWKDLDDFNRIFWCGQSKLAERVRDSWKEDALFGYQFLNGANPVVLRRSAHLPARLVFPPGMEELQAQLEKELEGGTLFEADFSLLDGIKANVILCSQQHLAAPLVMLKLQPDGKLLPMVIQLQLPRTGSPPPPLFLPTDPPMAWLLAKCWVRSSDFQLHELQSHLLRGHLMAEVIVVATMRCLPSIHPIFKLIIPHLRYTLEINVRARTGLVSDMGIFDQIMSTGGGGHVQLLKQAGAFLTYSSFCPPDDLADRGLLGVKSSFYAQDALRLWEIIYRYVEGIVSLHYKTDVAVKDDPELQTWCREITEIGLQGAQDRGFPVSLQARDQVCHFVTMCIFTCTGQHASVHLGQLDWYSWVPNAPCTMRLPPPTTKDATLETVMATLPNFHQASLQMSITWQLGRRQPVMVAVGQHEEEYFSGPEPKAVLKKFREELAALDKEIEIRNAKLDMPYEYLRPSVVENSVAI
(The purpose of a counterscreen is to sort out artefacts and off-target activity.)
Consider `CCc1cc(-c2n[nH]c(C)c2Oc2ccc(C(C)C)cc2)c(O)cc1O`, for which the Potency was 3.87 µM (active).
As for `O=C(Nc1nnc(-c2ccc(Cl)cc2)o1)c1ccccc1Br`, the outcome was inactive.
In the case of `c1ccc(-c2nc(NCc3cccnc3)c3oc4ccccc4c3n2)cc1`, the Potency is 31 µM (active).
For `Cc1oc2c(O)c(O)ccc2c(=O)c1-c1cnn(-c2ccccc2)c1`, the Potency is 18.9 µM (active).
The same measure, in the same setting: as for `O=S(=O)(Nc1ccc(O)c(Sc2nc3ccccc3s2)c1)c1ccc(Cl)cc1`, the figure is 12.6 µM (active); as for `COc1cccc(-c2cnc(NCc3cc(Cl)ccc3O)n2C)c1`, 32.9 µM (active).
Same read-out and setting: as for `COc1ccc(-c2n[nH]c(C)c2-c2ccc(Cl)cc2)c(O)c1`, the figure is 3.51 µM (active); as for `Oc1ccc(-c2csc(-c3ccccc3)n2)cc1O`, 0.67 µM (active).
Regarding `O=C(Nc1nnc(C2=COCCO2)o1)c1ccc(Cl)cc1`, the outcome was inactive.
As to `CCc1cc(-c2[nH]ncc2-c2ccc3c(c2)OCO3)c(O)cc1O`, the Potency is 4.01 µM (active).
Same read-out and setting: as for `CCCOC(=O)c1ccc(Oc2cn[nH]c2-c2ccc(OC)cc2O)cc1`, the figure is 13.1 µM (active).
Consider `CCOC(=O)CNC(c1ccccc1)c1cc(Br)ccc1NC(=O)CCN1CCOCC1` (stereo not given), for which the compound was classed as inactive.
Still for that read-out and setting: as for `COc1cc(CNc2ccc(O)cc2)cc(Br)c1OCc1ccccc1F`, the entry is “inactive”.
In the case of `CC(Oc1ccc(Cl)cc1Cl)C(=O)NC1=NN(c2ccccc2)C(=O)C1` (stereo not given), the Potency is 65 µM (active).
Still for that read-out and setting: as for `Oc1ccc(C2=Nn3c(nnc3-c3ccco3)SC2)cc1O`, the figure is 39.1 µM (active).
